The list is not random: actives were taken first. Their share in the collection is about 2.4%.
WRN helicase inh – qHTS for Inhibitors of WRN Helicase; WRN helicase unwinding, fluorescent forked duplex, kinetic; Potency, µM (highest dose often 114 µM), usual class: inhibitors; 360,000 tested, 0.46% active; AID 651768, 2012; note: nearly all actives have a fitted effect of over 55% in size
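Kinetic fluorescence helicase assay: unwinding of a quenched forked DNA duplex (100 nM final) with 2 mM ATP final raises red fluorescence (525/598 nm). Compounds sat 15 min at room temperature with 20 nM WRN beforehand.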
FEN1 inh-1 – qHTS Assay for the Inhibitors of Human Flap endonuclease 1 (FEN1). P39748. Recombinant FEN1 flap cleavage, fluorescence, 15 min. Potency, µM (series often up to 114 µM), hits mostly inhibitors. 390,000 tested, 0.35% active. AID 588795, 2011; note: nearly all actives have a fitted effect of over 65% in size
Target sequence (P39748 whole entry, looked up): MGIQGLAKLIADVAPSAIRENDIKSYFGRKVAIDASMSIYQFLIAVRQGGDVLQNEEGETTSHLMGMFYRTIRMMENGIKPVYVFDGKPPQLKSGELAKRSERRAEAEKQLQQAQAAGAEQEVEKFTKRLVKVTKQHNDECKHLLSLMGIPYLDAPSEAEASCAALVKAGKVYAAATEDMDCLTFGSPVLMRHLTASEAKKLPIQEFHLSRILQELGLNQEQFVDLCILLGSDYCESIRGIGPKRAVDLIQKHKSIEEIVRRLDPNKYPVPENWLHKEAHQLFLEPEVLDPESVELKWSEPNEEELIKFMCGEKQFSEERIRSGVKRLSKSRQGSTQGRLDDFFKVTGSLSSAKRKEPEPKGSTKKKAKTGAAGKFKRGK
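Read-out was taken twice, immediately and after 15 min, following addition of 50 nM substrate to 10 nM FEN1 that had sat with test compound for 15 min at room temperature. Curves came from a four-parameter Hill model.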
Pol eta inh-1 – qHTS for Inhibitors of Polymerase Eta; DNA polymerase eta (Homo sapiens), Q9Y253; 390,000 tested, 1.2% active; Potency, µM (top dose mostly 114 µM), actives largely listed as inhibitors; recombinant Pol eta, fluorescent DNA replication assay
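Pol eta (10 nM) was preincubated with compounds for 15 min at room temperature, after which fluorescent replication substrate (50 nM final) was added to start the reaction. Fluorescence was read kinetically at 0 and 10 min.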
Pol beta inh – qHTS Assay for Inhibitors of DNA Polymerase Beta; P06746; Pol beta primer extension/strand displacement, fluorescence kinetic; Potency, µM (highest dose often 114 µM), most hits filed as inhibitors; 340,000 tested, 1.3% active
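Pol beta (10 nM) was preincubated with compound for 15 min at room temperature. The reaction was then started with 50 nM substrate and read immediately and after a further 10 min at room temperature.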
Pol kappa inh-1 – qHTS for Inhibitors of Polymerase Kappa | AID 588579, 2011 | Potency, µM (top dose mostly 107 µM), hits mostly inhibitors | purified Pol kappa, fluorescent DNA synthesis assay, 10 min | DNA polymerase kappa (Homo sapiens), Q9UBT6 | 400,000 tested, 0.53% active
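Activity was followed as the change in fluorescence between reads at 0 and 10 min after starting the reaction with 50 nM substrate. Beforehand, 10 nM polymerase had been preincubated with compound for 15 min at room temperature.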
POLI inh – qHTS for Inhibitors of Polymerase Iota; DNA polymerase iota (Homo sapiens), Q9UNA4; Pol iota fluorescent replication assay, 10 min; Potency, µM (highest dose often 115 µM), hits mostly inhibitors; 390,000 tested, 1% active
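Pol iota at 10 nM preincubated 15 min with compounds at room temperature; reaction started with fluorescent substrate, 50 nM final. Fluorescence read kinetically at 0 and 10 min; buffer-only wells as negative control.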
PGK validate – qHTS for inhibitors of Phosphogylcerate Kinase: Hit Validation Screen | 500 tested, 79% active | shares compounds with Pol kappa inh-1 | Potency, µM (top dose mostly 57.5 µM), actives largely listed as inhibitors | AID 686980, 2013 | TbPGK coupled GAPDH assay, Kinase-Glo luminescence; note: nearly all actives have a fitted effect of over 65% in size
POLI cherry-pick – qHTS for Inhibitors of Polymerase Iota: Confirmatory Assay for Cherry-picked Compounds; 1,500 tested, 77% active; Potency, µM, actives largely listed as inhibitors; shares compounds with Pol kappa inh-1; Pol iota primer extension, TAMRA/BHQ fluorescence
Pol kappa inh-2 – qHTS for Inhibitors of Polymerase Kappa: Confirmatory Assay for Cherry-picked Compounds; 920 tested, 76% active; purified Pol-kappa, fluorescent strand-displacement substrate; shares compounds with Pol eta inh-1; Potency, µM, hits mostly inhibitors
Pol eta inh-2 – qHTS for Inhibitors of Polymerase Eta: Confirmatory Assay for Cherry-picked Compounds | shares compounds with Pol eta inh-1 | Pol eta primer extension, TAMRA/BHQ fluorescence, 10 min | Potency, µM, hits mostly inhibitors | 2,600 tested, 64% active | AID 720502, 2013
FEN1 inh-2 – qHTS Assay for the Inhibitors of FEN1: Confirmatory Assay for Cherry-picked Compounds; shares compounds with FEN1 inh-1; FEN1 flap cleavage, TAMRA/BHQ2 fluorogenic DNA substrate; Potency, µM, most hits filed as inhibitors; 880 tested, 79% active; AID 720498, 2013; note: nearly all actives have a fitted effect of over 60% in size
A number is an active result; . = inactive; ? = inconclusive; / = no result shown; [ ] = remark or other dose. Calls come from the whole dose curve; as a rule, active = well fitted curve in the direction sought with a large enough effect; inconclusive = small, poorly fitted or top-dose-only effect, or another doubt; inactive = no such curve, though single readings can be large; an effect the other way counts as inactive or inconclusive.

SMILES	WRN helicase inh	FEN1 inh-1	Pol eta inh-1	Pol beta inh	Pol kappa inh-1	POLI inh	POLI cherry-pick	Pol eta inh-2	FEN1 inh-2	others
COC(=O)c1ccc(O)cc1	.	.	.	.	.	.	/	/	/
Cc1nc(N2CCN(C)CC2)c2nnn(Cc3ccccc3)c2n1	/	.	/	/	.	.	/	/	/
Cc1cc2[nH]c3c4ccccc4nc(C)c3c2cc1C	.[11.6 µM]	?	.	/	79.4µM	14.1µM	42.3	/	6.75
COc1cc(/C=C/C=C2/CC/C(=C/C=C/c3ccc(O)c(OC)c3)C2=O)ccc1O	39.8µM	39.8µM	5.01µM	/	14.1µM	3.55µM	21.2	15.1	42.6
Cc1nc(-c2ccccc2)c(-c2ccncc2)o1	/	/	/	/	.	/	/	/	/
COc1cc(OC)c(-c2c3cc(O)c(=O)cc-3oc3cc(O)c(O)cc23)cc1OC	2.38µM	50.1µM	/	20µM	?	/	1.34	67.5	33.8	Pol kappa inh-2=18.9
COc1ccc(S(=O)(=O)Nc2cc(SCC(=O)O)c(O)c3ccccc23)cc1	79µM	?	7.9µM	?	.	4µM	?	?	67
CC(=O)Nc1ccc(/C=C/c2ccncc2)cc1	/	.	/	/	.	.	/	/	/
Cc1ccc(OCC(=O)Nc2cc(NC(=O)COc3ccc(C)cc3)cc(C(=O)O)c2)cc1	.	.	.	.	.	?	/	/	/
Cc1ccc(NC2=C/C(=N/S(=O)(=O)c3cccs3)c3ccccc3C2=O)cc1C	.	.	.	.	.	.	/	/	/
COc1cccc(NS(=O)(=O)c2ccc3c(c2)C2C=CCC2C(c2ccc(C(=O)O)cc2)N3)c1 (stereo not drawn)	45µM	35µM	3.2µM	?	16µM	20µM	38	27	30
O=C(CCCCn1c(=O)c2ccccc2n(CC(=O)Nc2ccccc2)c1=O)NCc1ccccc1Cl	/	.	.	.	.	.	/	/	/
O=C1C=C(O)c2c(O)cc(O)c(O)c2C1=O	?	3.55µM	1.58µM	/	2µM	3.55µM	3.77	21.3	21.3	PGK validate=8.19µM
CCn1nnc2cc(C(=O)Nc3cccc(Cl)c3C)ccc21	/	.	.	.	.	.	/	/	/
COCCn1c(=O)c(-c2cc(F)cc(F)c2)nc2cnc(Oc3ccc(OC)cc3)nc21	/	/	/	/	.	/	/	/	/
Cc1cc(C)c2c(c1)C(=O)/C(=C/c1ccc(C(=O)O)cc1)CC2	.	.	?	.	.	?	/	/	/
COc1ccc(Cn2c(SCc3ccc(C(=O)NCc4cccs4)cc3)nc3ccncc32)cc1	/	.	.	.	.	.	/	/	/
CCOc1ccc(NC(=O)CC2C(=O)N(c3ccccc3)C(=O)N2C2CCCCC2)cc1 (stereo not drawn)	/	.	.	.	.	.	/	/	/
O=C(O)C(Cc1ccccc1)N1C(=O)/C(=C/C=C/c2ccco2)SC1=S (stereo not drawn)	10µM	11.2µM	1.41µM	1.58µM	3.16µM	1.12µM	2.99	3.38	26.9	PGK validate=5.8µM
O=C1c2cccc3cc([N+](=O)[O-])cc(c23)C(=O)N1CCN1CCCC1	.[11.6 µM]	14.1µM	.	14.1µM	79.4µM	20µM	18.9	/	10.7
O=C(O)c1ccc(NS(=O)(=O)c2ccc3c(c2)C2C=CCC2C(c2ccccc2F)N3)cc1 (stereo not drawn)	35.5µM	39.8µM	10µM	?	35.5µM	?	37.7	19	30.1
CCCc1c(C)[nH]c2ccc(C(=O)O)cc2c1=S	25.1µM	44.7µM	3.16µM	?	31.6µM	6.31µM	16.8	5.36	42.6
O=C(/C=C/c1ccco1)NC(=S)Nc1ccc(C(=O)O)cc1	?	40µM	7.1µM	11µM	25µM	?	9.5	5.4	30
Cc1ccc(-c2nc3sc(CCNS(=O)(=O)c4cc(F)ccc4F)c(C)n3n2)cc1	/	?	.	.	.	.	/	/	/
COc1ccc(-c2nc3cnc(N4CCN(C)CC4)nc3n(-c3ccc(OC)cc3)c2=O)cc1	/	/	/	/	.	/	/	/	/
SMILES	WRN helicase inh	FEN1 inh-1	Pol eta inh-1	Pol beta inh	Pol kappa inh-1	POLI inh	POLI cherry-pick	Pol eta inh-2	FEN1 inh-2	others
CNc1ccccc1C(C)(C)c1cc(-c2cccc([N+](=O)[O-])c2)no1	.	.	.	.	.	.	/	/	/
COc1cc(/C=C/c2nc3ccccc3c(=O)[nH]2)cc(Cl)c1O	.	?	?	?	.	.	?	/	?
CCOc1ccc(OCC(=O)NCCS(=O)(=O)N2CCN(c3ccccc3F)CC2)cc1	/	.	.	.	.	.	/	/	/
O=c1cc2c(=O)oc3cc(O)c(O)oc3c2c(O)c1O	?	7.08µM	0.708µM	0.355µM	2.82µM	1.12µM	1.06	1.2	8.49	PGK validate=?;Pol kappa inh-2=0.947
NS(=O)(=O)c1ccc(NC(=O)c2ccc3nccnc3c2)cc1	.	.	.	.	.	.	/	/	/
CCN(CC)CCC(=O)Nc1cccc2c1C(=O)c1ccccc1C2=O	?	16µM	.	20µM	.	16µM	?	/	6
CC1=C(C#N)c2nc(N)c(C#N)c(C)c2/C1=C\c1ccc(-c2ccccc2C(=O)O)o1	25µM	40µM	7.9µM	10µM	22µM	?	42	27	48
CCCc1cc(=O)oc2cc(OCC(=O)Nc3ccc(S(N)(=O)=O)cc3)ccc12	?	?	10µM	89.1µM	39.8µM	5.01µM	37.7	/	67.5
Cc1cccc2cc(C(c3nnnn3C(C)(C)C)N(Cc3ccco3)CC3CCCO3)c(=O)[nH]c12 (stereo not drawn)	1.7µM	?	7.9µM	32µM	45µM	16µM	17	19	27	PGK validate=1.8µM
CCc1ccc(-n2nc3cc(C)c(NC(=O)c4cc(Cl)ccc4OC)cc3n2)cc1	/	.	.	.	.	.	/	/	/
